Screening results deposited in PubChem by National Center for Advancing Translational Sciences (NCATS).
Hits are enriched below; roughly 12% of the tested compounds scored in any of these assays.
JMJD2A Tudor: inhibitors of human JMJD2A Tudor domain; Potency, µM (doses to about 114 µM), actives largely listed as inhibitors; 4.4% of 390,000 active; AlphaScreen JMJD2A-Tudor / H3K4me3 peptide binding; note: nearly all actives have a fitted effect of over 50% in size
G9a inh: G9a (human) methyltransferase inhibition; 8.8% of 350,000 active; Potency, µM (series often up to 102 µM), most hits filed as inhibitors; G9a H3K9 monomethylation, AlphaScreen, 2 h; AID 504332; note: nearly all actives have a fitted effect of over 75% in size
Target sequence (Q96KQ7 913-1193 limits assumed): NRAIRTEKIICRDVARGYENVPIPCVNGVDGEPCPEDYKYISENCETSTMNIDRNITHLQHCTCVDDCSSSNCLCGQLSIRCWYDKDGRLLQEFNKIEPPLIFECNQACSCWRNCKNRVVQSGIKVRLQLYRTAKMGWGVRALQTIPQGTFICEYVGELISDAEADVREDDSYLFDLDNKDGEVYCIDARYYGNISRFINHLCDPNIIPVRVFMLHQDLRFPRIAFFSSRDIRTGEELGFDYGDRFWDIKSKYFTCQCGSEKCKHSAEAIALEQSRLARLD
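Signal arises when biotinylated H3K9 peptide, once monomethylated, bridges streptavidin donor and antibody-captured acceptor beads. Enzyme at 20 nM was preincubated 15 min with test compounds; peptide 500 nM and SAM 20 uM then reacted for 2 h.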
HP1b binding inh: inhibitors of HP1-beta chromodomain binding to methylated histone tails; AlphaScreen HP1-beta / biotin-H3K9me3 peptide binding; Potency, µM (series often up to 114 µM), hits mostly inhibitors; 0.56% of 390,000 active; AID 540317; note: nearly all actives have a fitted effect of over 70% in size
Target sequence (P83916 whole entry, looked up): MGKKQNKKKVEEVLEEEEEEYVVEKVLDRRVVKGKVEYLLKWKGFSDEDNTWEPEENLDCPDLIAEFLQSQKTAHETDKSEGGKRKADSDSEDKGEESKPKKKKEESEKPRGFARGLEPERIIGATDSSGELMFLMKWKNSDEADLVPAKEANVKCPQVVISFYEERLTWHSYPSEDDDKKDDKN
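Compound inhibition of the preformed complex between 50 nM HP1-beta and 50 nM biotinylated H3K9me3 peptide was read by AlphaScreen. Buffer was PBS pH 7.4 with 0.01% Tween-20. Incubations ran 30 min at room temperature, with 10 ug/mL donor/acceptor beads.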
BAZ2B block: blocks human BAZ2B; Q9UIF8; AlphaScreen BAZ2B-H3K14Ac peptide displacement; Potency, µM (doses to about 114 µM), usual class: inhibitors; 4.4% of 360,000 active; AID 504333; note: nearly all actives have a fitted effect of over 60% in size
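Complex of BAZ2B and biotin-H3K14Ac (50 nM apiece) forms over 30 min at RT, then faces library compounds up to 110 uM for another 30 min; AlphaScreen beads added, 20 min dark incubation, luminescence read.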
PLK1 PBD block: inhibitors of human PLK1 polo-box domain binding | Potency, µM, usual class: inhibitors | P53350 | Plk1 PBD binding of FITC phosphopeptide, fluorescence polarization | 2.8% of 360,000 active; note: series mostly up to about 57 µM; nearly all actives have a fitted effect of over 65% in size
PI5P4Ka inh: blocks human PI5P4K alpha kinase activity; P48426; PI5P4Kalpha enzyme, ADP-Glo luminescence, 60 min; active compounds read low; max response, %; 1.2% of 330,000 active; AID 652105; active = max response of -50% or lower; inconclusive = between -30% and -50%; inactive = -30% or higher; note: value at the top dose of about 77 µM
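qHTS, 1536-well: enzyme/substrate mix, compound by pin tool, 5 microM ATP final; RT 60 min; ADP-Glo reagents 1 (45 min) then 2 (30 min); luminescence.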
Numbers stand for hits; - = inactive; ? = inconclusive; . = no result given; [ ] = dose if it differs, or a comment. Unless noted, calls come from the whole dose curve; as a rule, active = well fitted curve in the direction sought with a large enough effect; inconclusive = small, poorly fitted or top-dose-only effect, or another doubt; inactive = no such curve, though single readings can be large; an effect the other way counts as inactive or inconclusive.

SMILES | JMJD2A Tudor | G9a inh | HP1b binding inh | BAZ2B block | PLK1 PBD block | PI5P4Ka inh
COC(=O)/C=C/c1c(C)nc(NCc2ccccc2)nc1Cl | - | 50.1µM | - | ? | - | -
CCCCCCn1c(-c2ccco2)nc2oc3cc(OC)ccc3c(=O)c2c1=O | - | 20µM | - | - | - | .
c1cnc2ccc3ncccc3c2c1 | -[11.4 µM] | ? | - | - | - | -
C[C@H](CO)N1C[C@H](C)[C@H](CN(C)S(=O)(=O)c2cccc(F)c2)Oc2ncc(-c3cccc(C(=O)N(C)C)c3)cc2C1=O | . | . | . | . | - | -
COC(=O)c1ccccc1OCCOc1ccccc1C(=O)OC | - | - | - | - | - | -
Cc1cccc(C)c1NC(=O)C1(C)CSCC(=O)N1CCCN1CCOCC1 (configuration not stated) | . | . | . | . | - | -
CCCC[C@H]1C2=C3[C@@H](CC(C(=O)OC)=C[C@@H](C(=O)OC)[C@H]3C(C)(C)C2=O)n2c(=O)n(C)c(=O)n21 | - | . | - | . | . | .
CCc1ccc2oc(=O)cc(CN3CCN(c4ccc(F)cc4)CC3)c2c1 | - | 50µM | - | - | - | -
Cn1c(=O)c2c(nc(Sc3ccccc3N)n2C)n(C)c1=O | - | 10µM | - | - | - | -
Cc1cc(C)cc(OC2CCCCC2NS(=O)(=O)c2ccccc2)c1 (configuration not stated) | - | - | - | - | - | -
Cc1cc2c(s1)c1c(C)nn(Cc3ccccc3F)c(=O)c1n2C | . | -[12.7 µM] | . | - | . | .
Nn1c(SCC(=O)Nc2ccccc2C(F)(F)F)nncc1=O | - | - | - | - | - | -
N#CC1=C2SCC(O)(c3ccccc3)N2C(=O)CC1c1ccccc1 (configuration not stated) | - | 40µM | - | ? | - | -
Cc1ccc(OCC(=O)Nc2ccc3c(c2)nc(CCN2CCCC2)n3C)cc1 | . | . | . | . | - | -
O=C(Cn1cc2c(n1)CCCC2)Nc1ccccc1Cl | - | - | - | - | 24µM | -
CC(=O)Oc1cc2c(C(=O)NCCCN3CCOCC3)c(C)oc2c2ccccc12 | -[11.4 µM] | -[2.33 µM] | - | - | 29.9µM | -
COc1cc(N2C(=O)c3ccccc3C2=O)c2ncccc2c1 | - | . | . | . | . | .
CC(=O)Nc1ccc(C2Sc3ccccc3NC3=C2C(=O)c2ccccc23)cc1 (configuration not stated) | 13µM | 18µM | ? | . | . | .
COc1cc(CC(=O)Nc2ccc(S(=O)(=O)N(C)C)cc2)cc(OC)c1OC | - | 50µM | - | - | - | .
Cc1ccc(NC(=O)CN2CCCCCC2)cc1Br | 3.2µM | 22µM | ? | ? | - | -
CCOc1ccc(CCNC(=O)c2cccc(-n3c(C)nc4cccnc43)c2C)cc1 | - | - | - | - | . | .
CN1CCN(C(=O)c2cc([N+](=O)[O-])ccc2Cl)CC1 | - | 50.1µM | - | - | - | -
CCOc1ccc2nc(NS(=O)(=O)c3ccc4c(c3)n(C)c(=O)n4C)sc2c1 | - | ? | - | 56µM | - | -
O=C1C[C@@H](c2ccccc2Cl)N1S(=O)(=O)c1ccccc1[N+](=O)[O-] | - | . | - | . | . | .
CC(C)C(C(=O)Nc1ncn[nH]1)N1C(=O)c2ccccc2C1=O (configuration not stated) | - | ? | - | - | - | -
SMILES | JMJD2A Tudor | G9a inh | HP1b binding inh | BAZ2B block | PLK1 PBD block | PI5P4Ka inh
O=S(=O)(c1ccc(F)c(F)c1)N1CCN(c2ccccn2)CC1 | - | - | - | - | - | -
CCCCCc1cc(=O)oc2c(C(CCN3CCN(c4ccccc4)CC3)c3ccc(N(C)C)cc3)c(OC)cc(OC)c12 (configuration not stated) | 22.4µM | ? | ? | 6.31µM | - | -
Cc1ccc(C(=O)NCCCNCCCN(C)C)cn1 | 50µM | ? | - | ? | - | .
S=c1nn[nH]n1C12CC3CC(CC(C3)C1)C2 | 50µM | 1.4µM | - | ? | ? | .
Nc1ccc(S(N)(=O)=O)cc1 | - | -[21.5 µM] | - | . | - | -
C[C@@H]1CN([C@H](C)CO)C(=O)CCCn2nncc2CO[C@H]1CN(C)C(=O)Nc1cccc2ccccc12 | . | . | . | . | - | -
O=C(c1cccc([N+](=O)[O-])c1)N1CCN(c2ccc(Cl)cc2)CC1 | - | ? | - | ? | - | -
COc1ccc(Cn2c(SCc3ccc(C)cc3)nc3cc(OC)c(OC)cc3c2=N)cc1Cl | ? | 40µM | - | ? | - | ?
c1ccc2c(c1)CCCN2c1nc(N2CCOCC2)nc(N2CCOCC2)n1 | - | ? | - | - | - | -
CCCCCn1c(=O)c(C(=O)c2ccccc2)nc2ccccc21 | - | - | - | - | - | -
Cc1c(S(=O)(=O)c2ccccn2)c(N)n(Cc2ccccc2)c1C | ? | 14µM | - | - | - | -
Cc1c(C#N)c(NC(=O)CCl)n(Cc2cccs2)c1C | - | 50µM | - | - | - | -
Cc1cc(C)n(CC(=O)Nc2ccccc2)n1 | ? | -[0.0925 µM] | ? | - | 21µM | -
O=C(c1ccco1)N1CCC2(CCCN(c3ccncc3)C2)CC1 | . | -[12.7 µM] | . | . | . | .
Nc1nnnn1/N=C/c1ccc(Br)cc1 | - | - | - | - | - | -
CCC(C(=O)NC1C(=O)N2C(C(=O)O)=C(CSc3nnc(C)s3)CSC12)c1ccccc1 (configuration not stated) | ? | ? | - | - | 24µM | -
O=C(C[n+]1cc(Br)cc2ccccc21)c1ccccc1 | ? | 45µM | - | ? | - | -
C=CCSc1nc2sc3c(c2c(=O)n1CC)CCc1ccccc1-3 | ? | ? | ? | - | 2.99µM | .
COc1cccc(/C=N/n2c(-c3n[nH]c4c3CCC4)n[nH]c2=S)c1O | 7.9µM | 1.4µM | ? | - | ? | -
COCCCNc1nc(N)c([N+](=O)[O-])c(Nc2cc(OC)ccc2OC)n1 | - | - | - | - | - | -
COc1cc(CN2CCN(C(=O)c3cccc4ccccc34)CC2)cc(OC)c1OC | 20µM | 20µM | ? | 56µM | - | -
CN(C1=C(N2CCOCC2)C(=O)c2ccccc2C1=O)c1ccccc1 | 16µM | 10µM | 35µM | 10µM | - | -
O=c1cc(CN2CCN(Cc3ccccc3)CC2)c2ccc(O)cc2o1 | - | - | - | - | - | -
O=C(NCc1ccc(F)cc1)n1cc(P(=S)(c2ccccc2)c2ccccc2)c2ccccc21 | - | . | . | . | . | .
COc1ccc2c(c1)c(=O)c(S(=O)(=O)c1ccccc1)cn2CC(=O)Nc1ccc(C)c(Cl)c1 | - | - | - | - | . | .
SMILES | JMJD2A Tudor | G9a inh | HP1b binding inh | BAZ2B block | PLK1 PBD block | PI5P4Ka inh
O=C(c1ccc(-c2ccccc2)cc1)c1ccc([N+](=O)[O-])cc1 | . | 56.2µM | . | - | . | .
CCCc1nc2c(s1)CCc1onc(-c3ccc(Cl)cc3)c1-2 | - | -[2.33 µM] | - | - | - | -
COc1ccc(N2CCN(CC(O)COc3ccc(C)cc3C)CC2)cc1 (configuration not stated) | 45µM | 40µM | ? | 40µM | - | -
Fc1ccc(-n2[nH]nnc2=S)cc1N1CCCC1 | 79µM | ? | ? | ? | ? | .
CC(C)Sc1ncc(Cl)c(C(=O)N(Cc2ccc(N(C)C)cc2)C2CCS(=O)(=O)C2)n1 (configuration not stated) | 56µM | ? | ? | 45µM | . | .
Cc1cc(NC(=O)CN2C(=O)c3cccnc3Sc3ccccc32)ccc1Br | - | - | - | - | . | .
